# Source: PubChem BioAssay AID2501 (Southern Research Specialized Biocontainment Screening …, 2010)
# Where “and” joins values, the source holds several entries; their conditions need not be identical. Equal entries are not always repeated. Screen size: about 2,200 compounds; about 1,200 (55%) were called active. So high a share suggests a set chosen from earlier hits. The list shows a part of the results. A number with no mark means an inactive call. No cut-off is given here; in the data, nearly all actives have IC50 up to about 92 µM.
# Experiment: counter assay for TAg ATPase ADP read-out – biochemical, ADP-Hunter, fluorescence, counter-screen (AID 2501);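 note: purified T antigen ATPase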;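 for inhibition: 0% = enzyme with vehicle and 100% = reference inhibitor wells; higher means more inhibition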
# Details: series mostly up to 100 µM; inhibition: at the top concentration
SMILES,inhibition [%],IC50
O=C(O)C(Cc1ccccc1)N1C(=O)/C(=C/C=C/c2ccco2)SC1=S (stereo not given),-0.25,
CCCCCC(=O)NNC1CC(=O)N(c2cccc(OCC)c2)C1=O (stereo not given),-16.1,
CN1C(=O)C2C(c3ccc(N(C)C)cc3)=NN(Cc3ccccc3)C2C1=O (stereo not given),,9.4 µM (active)
Cc1cc(-c2n[nH]c(=S)n2/N=C/C=C/c2ccco2)n[nH]1,,97.4 µM (active)
O=C(CCCCl)NC1=NN(c2ccccc2)C(=O)C1,,12.6 µM (active)
CC(C)(C)n1nc2c(c1NC(=O)c1ccccc1S(=O)(=O)C(F)F)CS(=O)(=O)C2,-36.9,
O=C(O)CSc1cc(NS(=O)(=O)c2ccc(Cl)cc2)c2ccccc2c1O,-205,
CSc1ccc(CCNC(=O)C2CCCN(S(=O)(=O)N3CCOCC3)C2)cc1 (stereo not given),-1.03,
Cc1cc(=O)[nH]c2ccc(S(=O)(=O)Nc3ccc(O)cc3)cc12,,7.34 µM (active)
O=c1cc(-c2ccccc2Cl)oc2cc(O)cc(O)c12,-10.2,
Cc1ccc2oc(C(=O)Nc3nonc3C)c(C)c2c1,17.9,
O=C1SC(SCc2ccccc2)=N/C1=C\c1ccco1,-6.58,
Cc1ccn2cc(-c3ccc(O)c(O)c3)nc2c1,,7.1 µM (active)
O=C(COc1ccc2c(-c3ccccc3)cc(=O)oc2c1)N[C@@H](Cc1c[nH]c2ccc(O)cc12)C(=O)O,,31.3 µM (active)
O=C(C1CC1)N1CCN(c2ccc(O)cc2)CC1,,3.4 µM (active)
COc1cc(/C=C2/C(=O)ON=C2c2ccccc2)ccc1O,,14.4 µM (active)
COCCn1nnnc1C(c1cc2cc(OC)c(OC)cc2[nH]c1=O)N1CCN(c2ccc(O)cc2)CC1 (stereo not given),,8.81 µM (active)
COc1ccc(NCCc2ccccn2)cc1,,2.41 µM (active)
O=C(Nc1nc(-c2ccco2)c(-c2ccco2)s1)c1cnccn1,21.5,
Cc1ccsc1/C=C1/C(=O)NN(c2ccccc2)C1=O,,1.75 µM (active)
O=C(c1ccco1)N1CCN(C(=S)Nc2ccc(F)c(Cl)c2)CC1,,39.5 µM (active)
Cc1ccsc1C(=O)N1CCCC(CCC(=O)N2CCN(c3ccccn3)CC2)C1 (stereo not given),-0.27,

SMILES,inhibition [%],IC50
Oc1ccc(NC(=S)Nc2ccccc2)cc1,,4.74 µM (active) and 4.32 µM (active)
O=C(Cc1coc(-c2ccc(F)cc2)n1)NCc1ccccc1,6.02,
Nc1nc2ccc(S(=O)(=O)N3CCCCC3)cc2s1,-1.74,
O=C(CCN1C(=O)c2ccccc2S1(=O)=O)NCc1ccco1,-8.68,
c1ccc(CNc2ncnc3ccccc23)cc1,,4.18 µM (active)
Cc1ccc(S(=O)(=O)Cc2cc(F)c([N+](=O)[O-])cc2[N+](=O)[O-])cc1,-2.36,
O=C1c2ccccc2S(=O)(=O)c2cc(C(=O)N3CCC(N4CCCC4)CC3)ccc21,-33.2,
O=C1N/C(=C\c2ccc(O)cc2)C(O)=C1C=NCc1ccccc1,,5.69 µM (active)
C/C(=C/c1oc2ccc(O)cc2c1[N+](=O)[O-])N(C)C,,5.75 µM (active)
CCOc1cc(/C=C2\C(=N)N3N=CSC3=NC2=O)ccc1OS(=O)(=O)c1ccccc1,1.1,
CCN(CC)c1ccc(NC(=O)CCNS(=O)(=O)c2ccc3c(c2)CCC(=O)N3)c(C)c1,,7.36 µM (active)
COC(=O)/C=C/C(=O)Nc1ccc(O)c(Cl)c1,,6.19 µM (active)
CN(C)c1oc(-c2ccccc2[N+](=O)[O-])nc1C#N,-16.3,
O=C1CC(c2ccc(O)c(O)c2)Oc2c1ccc(O)c2O (stereo not given),,13.6 µM (active)
CCOc1ccc(N2CSC3=C(C#N)C(c4ccco4)CC(=O)N3C2)cc1 (stereo not given),,10.4 µM (active)
C=CCn1c(SCC(C)=O)nc2scc(-c3ccco3)c2c1=O,-13.2,
O=C1CC(N2CCN(c3ccc(O)cc3)CC2)C(=O)N1Cc1cccs1 (stereo not given),,4.71 µM (active)
C=C(C)C(=O)O[C@H]1C/C(C)=C\C(=O)/C=C(\C)[C@H](O)[C@@H]2OC(=O)C(=C)[C@@H]21,-21.3,
CNc1nn(-c2cccc(Cl)c2)nc1N,,9.76 µM (active)
O=C1CNC(=S)N1CCc1ccc(O)c(O)c1,,10.7 µM (active)
C/C(CC(=O)Nc1ccc(N(C)C)cc1)=N\NC(=O)c1ccc(Cl)cc1Cl,,3.99 µM (active)
Cc1nc2ccc(N=NN(C)C)cc2[nH]1,-2.2,

SMILES,inhibition [%],IC50
COc1ccc(CCN(C)Cc2nc(Cc3ccc(OC)c(OC)c3)no2)cc1OC,-9.84,
O=C(NC(=S)Nc1ccc(O)cc1)c1cncc(Br)c1,,3.94 µM (active)
N#C/C(=C\c1ccc(O)c(O)c1)C(=O)Nc1cccc2ncccc12,,4.88 µM (active)
COc1cc(/C=C2/C(=O)NN(c3ccc(Cl)c(Cl)c3)C2=O)cc([N+](=O)[O-])c1O,,14.6 µM (active)
COc1cccc(-n2c(=O)c3ccccc3n3c(=S)[nH]nc23)c1,,16.1 µM (active)
C=CCn1c(CNc2ccccc2)nnc1SCC(=O)N/N=C/c1ccc(O)cc1O,,4.22 µM (active)
O=C(O)CC(CCc1ccccc1)OC1OC(CO)C(O)C(O)C1O (stereo not given),18.6,
O=C(O)CCCn1cc(NC(=O)COc2ccccc2[N+](=O)[O-])cn1,-8.38,
COc1cc(/C=N/n2nnnc2N)ccc1O,,2.77 µM (active)
Cc1c(N=C2C=C(Br)C(=O)C(Br)=C2)c(=O)n(-c2ccccc2)n1C,,50.9 µM (active)
COc1cc(/C=C2\NC(=S)N(C)C2=O)ccc1O,,3.23 µM (active)
CCOc1cc(/C=N\NC(=O)Cn2nnc3ccccc32)ccc1O,,5.43 µM (active)
Cc1c(CC(=O)N2CCN(C(=O)C3COc4ccccc4O3)CC2)c(=O)oc2c(O)c(O)ccc12 (stereo not given),,5.3 µM (active)
CCc1ccccc1N1CSC2=C(C#N)C(c3ccccc3F)CC(=O)N2C1 (stereo not given),15.7,
Oc1ccc(/C=N/N2CCN(c3ccccn3)CC2)cc1,,10.4 µM (active)
O=S(=O)(Nc1cccc(-c2cn3ccsc3n2)c1)c1ccc(F)cc1,3.14,
COc1cccc(CN2CCN(Cc3nc(-c4cccs4)oc3C)CC2CCO)c1 (stereo not given),,< 1.56 µM (active)
Cc1[nH]nc2c1C(C(C)c1ccccc1)C(C#N)=C(N)O2 (stereo not given),-5.83,
Cn1sc(=O)c2cc(S(=O)(=O)NC3CC3)ccc21,-4.05,
Cc1occc1-c1nnc(SCC(=O)c2ccccc2)n1CC1CCCO1 (stereo not given),-2.27,
CCn1c(/C=C/c2c(C)[nH]c3ccccc23)nc2ccccc2c1=O,-12.5,
